ERK EGF inh: qHTS Assay for Inhibitors of the ERK Signaling Pathway using a Homogeneous Screening Assay; Stimulation with EGF; HEK293-V1b, EGF-stimulated phospho-ERK AlphaScreen; Potency, µM (highest dose often 11.5 µM), for inactives: at the highest dose activity change, negative = inhibition, hits mostly inhibitors; 130,000 compounds, 0.41% hits; active means well fitted inhibition curve with a large enough effect;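 further: plate controls were stimulated vehicle wells for no effect and unstimulated vehicle basal for full effect; nearly all actives have a fitted effect of over 55% in size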
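Homogeneous cell-based phospho-ERK assay: HEK293/V1b cells in 1% FBS, compound 30 min then EGF 5 min, AlphaScreen luminescence. Activity normalized between DMSO and 25 nM EGF controls; AC50 from Hill modelling.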
An asterisk follows results filed as active; [ ] = another dose, or the depositor's remark. Shown is part of a subset that was picked to be rich in hits. Potency means the concentration at half of the fitted maximal effect.

SMILES	ERK EGF inh
N#C/C(=C\c1ccc(O)c(O)c1)C(=O)NCCCCc1ccccc1	0%
CCC(=O)[C@@]1(C)[C@H](C)C[C@@H]2[C@@H]3CCC4=CC(=O)C=C[C@@]4(C)[C@H]3[C@H](O)C[C@]21C	4%[25.7 µM]
COC(CNC(=O)c1ccc2c3c(onc13)-c1ccccc1C2=O)OC	35µM*
N[C@H](Cc1ccc(O)c(O)c1)C(=O)O	2%
CC1CCN(C2=C(NS(=O)(=O)c3ccc(Cl)cc3)C(=O)c3ccccc3C2=O)CC1	16µM*
C=CC[C@@](C(C)=O)(C(=O)OC)C(NC(=O)OC(C)(C)C)c1ccccc1 (some centres not stated)	1%
O=[N+]([O-])c1cc(Cl)ccc1N1CCOCC1	3%
CS(=O)(=O)Nc1cccc(-c2nc(Nc3ccccc3)c3ccccc3n2)c1	26%
Cc1ccc(C2CC(=O)C=C(Nc3ccc(Cl)cc3)C2)cc1 (configuration not stated)	2%
Cc1ccc(SC2=C(Sc3ccc(C)cc3)C(=O)c3ccccc3C2=O)cc1	2%[57.5 µM]
CC(C)[C@@H]1NC(=O)c2cc([N+](=O)[O-])cc(I)c2OCC[C@@H](C(N)=O)NC(=O)[C@H](CCC(=O)O)NC1=O	-5%
CC(C)OC(=O)[C@@H]1CC[C@H](C)[C@@H](CCC[C@@H]2C[C@@H](O)C[C@H](CC#N)O2)O1	-7%
COC[C@@H](O)[C@@H](OC)[C@H](OC)[C@H](Cc1c(OC)cc(OC)cc1OC)OC	0%
CC1=C(/C=N/Nc2ccc([N+](=O)[O-])cc2[N+](=O)[O-])C(C)(C)CCC1	14µM*
COCC(=O)N1CCC2(CCN(Cc3ccccc3)CC2)CC1	-4%
COc1cccc(/C=N/Nc2ncnc3scc(-c4ccccc4)c23)c1O	5%
FC(F)(F)c1cc(NC(=S)Nc2ccc3ccccc3c2)cc(C(F)(F)F)c1	-1%
COC(=O)[C@H](COC(C)(C)C)NC(=O)O[C@@H]1C(=O)c2cc(Br)ccc2O[C@H]1c1ccc2c(c1)OCO2	5%
CCCN1C(=O)/C(=C/c2ccc(OCC(=O)OCC)cc2)NC1=S	32µM*
CCNc1ccc(C(=O)OCC(=O)NC(C)c2ccccc2)cc1[N+](=O)[O-] (configuration not stated)	3%
O=C(NNC(=S)NC1CCCCC1)c1sc2ccccc2c1Cl	2%
Cc1cc(/C=C2\NC(=S)N(C)C2=O)ccc1N1CCCC1	-3%
Cc1cccc(-c2cc3nc(C)cc(C)n3n2)c1	-13%
O=C(/C=C/c1cccc([N+](=O)[O-])c1)Nc1cc(C(=O)O)cc(C(=O)O)c1	3%
Cc1sc2ncnc(N/N=C/c3ccc(O)cc3)c2c1C	-2%
SMILES	ERK EGF inh
C/C=C/C(=O)C[C@H]1CC[C@@H](C)[C@@H](CCO)O1	-16%
Nc1ncnc2c1nc(Br)n2[C@H]1O[C@H]2COP(=O)(O)O[C@H]2[C@@H]1O	5%
COc1ccc2c(c1)O[C@H](c1ccc3c(c1)OCO3)[C@@H](OC(=O)NS(=O)(=O)c1ccc(F)cc1)C2=O	7%
CCCOc1ccc(/C=N/NC(=S)Nc2ccccc2[N+](=O)[O-])c(O)c1	2%
Cc1nc(Nc2cccc(O)c2)c2c3c(sc2n1)CCC3	-1%[57.5 µM]
OC(c1cc(-c2ccc(Cl)cc2)nc2ccccc12)C1CCCCN1 (configuration not stated)	32µM*
COc1ccc(NC(=O)Cn2ncc(Cl)c(Cl)c2=O)cc1S(=O)(=O)N1CCOCC1	-7%
O=[N+]([O-])c1cc(-n2cccc2)ccc1N1CCOCC1	28µM*
COc1ccc(/C=C/C(=O)O)cc1Cl	-2%[57.5 µM]
CCOc1ccccc1C(=O)NCCC(=O)O	-16%[57.5 µM]
Nc1cc(C(=O)O)c(N)c2c1C(=O)c1ccccc1C2=O	28µM*
Cc1ccc(N/C(N)=N/c2nc(C)cc(C)n2)cc1	3%
CCCn1c(C)nc2c(N3CCOCC3)nc(C)nc21	2%
CC1(C)CC(=O)c2c(oc3cc4c(cc23)OCO4)C1	3%
Cc1ccc(-c2csc(=Nc3cccnc3)n2CCCN2CCCC2=O)cc1C	-5%
COc1cccc(Nc2ncc3nc(-c4cc(F)cc(F)c4)c(=O)n(CCC#N)c3n2)c1	0%
Cc1ccc(N=Nc2ccc(O)c3ncccc23)cc1C	-6%
O=C(N/N=C/c1ccccc1C(=O)O)c1ccc(COc2cccc3cccnc23)cc1	0%
COCCN1C(=O)N[C@@H](c2cccc(C(F)(F)F)c2)C(C(C)=O)=C1C	-1%
CC(C)[C@@H](CC(=O)N[C@@H]1CCCC[C@H]1C(=O)N[C@H](CC(=O)N[C@@H](CCC(=O)O)CC(=O)O)Cc1c[nH]c2ccccc12)NC(=O)C[C@H](Cc1c[nH]c2ccccc12)NC(=O)[C@@H]1CNCC[C@H]1N	-3%
COc1cc(C/C=C\c2ccccc2)c(OC)cc1O	-7%
Cc1cc([N+](=O)[O-])ccc1N=Nc1c(N)[nH]n(-c2ccccc2)c1=O	-2%
C/C=C\C[C@@H](C)[C@@H](O)[C@H]1C(=O)N[C@@H](CC)C(=O)N(C)CC(=O)N(C)[C@@H](CC(C)C)C(=O)N[C@@H](C(C)C)C(=O)N(C)[C@@H](CC(C)C)C(=O)N[C@@H](C)C(=O)N[C@H](C)C(=O)N(C)[C@@H](CC(C)C)C(=O)N(C)[C@@H](CC(C)C)C(=O)N(C)[C@@H](C(C)C)C(=O)N1C	-4%
CC(C)C[C@@H](CC(=O)N[C@@H](CCC(=O)O)CC(=O)O)NC(=O)[C@@H]1CNCC[C@H]1NC(=O)C[C@H](CCCN)NC(=O)C[C@H](Cc1ccccc1)NC(=O)[C@@H]1CNCC[C@H]1N	0%
O=[N+]([O-])c1cccc(-c2ncc3ccccn23)c1	-22%
SMILES	ERK EGF inh
CN(C)C(CNc1ncnc2sc3c(c12)CCCCC3)c1ccco1 (configuration not stated)	-5%
O=[N+]([O-])c1cccc(/C=N/Nc2nnc(-c3ccccc3)c(-c3ccccc3)n2)c1	-17%
CC(=O)Nc1cccc(-c2csc(NCc3ccccc3)n2)c1	-10%
O=S(=O)(c1ccccc1)N1CCC2(CCN(c3ncccn3)CC2)CC1	5%
CCN(CC)S(=O)(=O)c1ccc(Cl)c(NC(=O)COC(=O)c2c(C)noc2C)c1	7%
COc1ccccc1N1CCN(/N=C/C=C/c2ccccc2[N+](=O)[O-])CC1	20µM*
CC1CCCN(C2=C(Cl)C(=O)N(c3cccc(Cl)c3)C2=O)C1 (configuration not stated)	1%
C=CS(=O)(=O)c1ccc(Oc2ccc(S(=O)(=O)C=C)cc2)cc1	13µM*
CCCCC1=CC2=C(c3ccco3)C(=O)C(C)(OC(=O)c3ccc(Cl)nc3)C(=O)C2=CO1 (configuration not stated)	-12%
C=CCC(Nc1ccc(OC)cc1)C(=O)OCC (configuration not stated)	-7%
COC(=O)c1c(NC(=O)c2ccc(OC(C)C)cc2)sc2c1CC(C)(C)NC2(C)C	28µM*
O=C(Nc1cccnc1)c1ccc(Cl)c(S(=O)(=O)N2CCc3ccccc32)c1	25µM*
CCc1c(C)sc(NC(=S)N2CCN(S(C)(=O)=O)CC2)c1C(=O)OC	28µM*
O=c1c(-c2cc(F)cc(F)c2)nc2cnc(N3CCOCC3)nc2n1C1CC1	-55%
O=C(Nc1cccc(Cl)c1)c1cccc(Oc2ccc([N+](=O)[O-])cc2Cl)c1	-4%
COc1ccccc1/C=C/C=N\N1CCN(Cc2ccccc2Cl)CC1	18µM*
N#Cc1ccccc1-c1ccc2ncnc(N3CCNCC3)c2c1	16%
COC(=O)C(C(C)=O)C(NC(=O)OC(C)(C)C)c1ccccc1 (configuration not stated)	-1%
Clc1ccc(-c2ncc3ccccn23)cc1	32µM*
CCCCCn1c(=O)c(-c2nc3ccccc3[nH]2)c(O)c2ccccc21	-3%
CCC(=O)N[C@@H]1CCc2cccc(OC)c2C1	-1%
O=[N+]([O-])c1ccc(N/N=C/c2ccccc2)c(F)c1	-10%
O=C(/C=C/C(=O)Oc1ccccc1C(=O)O)Oc1ccccc1C(=O)O	28%
CN(C)c1cccc2c1C(=O)c1ccccc1C2=O	13µM*
N#Cc1cccc(-c2cncnc2-n2ccnc2)c1	21%
Cc1cccc2cc(/C=N/NC(=O)[C@H]3C[C@@H]3c3ccccc3)c(Cl)nc12	-10%[57.5 µM]

From PubChem BioAssay
